Hit rate of the full screen: of about 5,500 compounds, about 2,000 (36%) were called active. About 18% were inconclusive and are not listed. The list shows a part of the results. Unmarked numbers belong to inactive results. No stated cut-off is given here; in the data, active means normalized growth mostly below about 0.91 (no sharp cut-off); inconclusive means no clear call, values can overlap the other calls; inactive means mostly above about 0.92.

The nature of this test: chemical genetic growth profiling, strain panel (AID 1159580).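 Further: tested at 20 µM; growth read once vehicle control cultures reached saturation at 30 °C; 1 = growth at the plate median or of vehicle wells; lower values mean less growth of the strain.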 The settings on record: growth OD.
Where [1] appears, read: S. cerevisiae deletion strains, locus YDR150W, strain NUM1, active compounds read low.
[2] abbreviates: S. cerevisiae deletion strains, locus YGR078C, strain PAC10, active compounds read low.
Setting [3] is: S. cerevisiae deletion strains, locus YNL153C, strain GIM3, active compounds read low.
Setting [4] is: S. cerevisiae deletion strains, locus YPL055C, strain LGE1, active compounds read low.
Setting [5] is: S. cerevisiae deletion strains, locus YAL013W, strain DEP1, active compounds read low.
Setting [6] is: S. cerevisiae deletion strains, locus YBR229C, strain ROT2, active compounds read low.
Where [7] appears, read: S. cerevisiae deletion strains, locus YCL061C, strain MRC1, active compounds read low.
Where [8] appears, read: S. cerevisiae deletion strains, locus YDL101C, strain DUN1, active compounds read low.
The mark [9] stands for this setting: S. cerevisiae deletion strains, locus YEL061C, strain CIN8, active compounds read low.
The mark [10] stands for this setting: S. cerevisiae deletion strains, locus YGR229C, strain SMI1, active compounds read low.
[11] abbreviates: S. cerevisiae deletion strains, locus YHR030C, strain SLT2, active compounds read low.
Setting [12] is: S. cerevisiae deletion strains, locus YHR087W, strain rtc3, active compounds read low.
[13] abbreviates: S. cerevisiae deletion strains, locus YJL187C, strain SWE1, active compounds read low.
Where [14] appears, read: S. cerevisiae deletion strains, locus YJR043C, strain POL32, active compounds read low.
Setting [15] is: S. cerevisiae deletion strains, locus YJR075W, strain HOC1, active compounds read low.
Where [16] appears, read: S. cerevisiae deletion strains, locus YLR039C, strain RIC1, active compounds read low.
[17] abbreviates: S. cerevisiae deletion strains, locus YLR058C, strain SHM2 (second series), active compounds read low.
Setting [18] is: S. cerevisiae deletion strains, locus YLR085C, strain ARP6, active compounds read low.
The mark [19] stands for this setting: S. cerevisiae deletion strains, locus YLR262C, strain YPT6, active compounds read low.
The mark [20] stands for this setting: S. cerevisiae deletion strains, locus YML094W, strain GIM5, active compounds read low.
[21] abbreviates: S. cerevisiae deletion strains, locus YMR219W, strain ESC1, active compounds read low.
Setting [22] is: S. cerevisiae deletion strains, locus YMR263W, strain SAP30, active compounds read low.
Where [23] appears, read: S. cerevisiae deletion strains, locus YNL298W, strain CLA4 (second series), active compounds read low.
Setting [24] is: S. cerevisiae deletion strains, locus YNL322C, strain KRE1, active compounds read low.
The mark [25] stands for this setting: S. cerevisiae deletion strains, locus YNR030W, strain Alg12, active compounds read low.
Setting [26] is: S. cerevisiae deletion strains, locus YPL241C, strain CIN2, active compounds read low.
[27] abbreviates: S. cerevisiae deletion strains, locus YPR135W, strain CTF4, active compounds read low.
[28] abbreviates: S. cerevisiae deletion strains, locus YNL128W, strain TEP1, active compounds read low.

For `CC(C)C[C@H](NC(=O)[C@@H](O)[C@H](N)Cc1ccccc1)C(=O)O`, the normalized growth (S. cerevisiae deletion strains, locus YAL040C, strain CLN3, active compounds read low) was 1.05; the normalized growth (S. cerevisiae deletion strains, locus YCL061C, strain MRC1 (second series), active compounds read low) is 1.01; the normalized growth under setting [1] is 1.03; the normalized growth (S. cerevisiae deletion strains, locus YDR363W, strain ESC2, active compounds read low) was 0.994; the normalized growth (S. cerevisiae deletion strains, locus YER002W, strain NOP16, active compounds read low) is 1.02; the normalized growth under setting [2] was 0.998. Further, the normalized growth is 1.03 under setting [3]; 0.997 (S. cerevisiae deletion strains, locus YNL175C, strain NOP13, active compounds read low); 0.996 (S. cerevisiae deletion strains, locus YNL197C, strain WHI3, active compounds read low); 1.01 (S. cerevisiae deletion strains, locus YNL224C, strain SQS1, active compounds read low); 0.989 (S. cerevisiae deletion strains, locus YOR083W, strain WHI5 (second series), active compounds read low); 1.02 under setting [4].

As for `CCO/C=C1\SC(=S)N(CCc2ccccc2)C1=O`, the normalized growth by setting is: under setting [5], 0.969; under setting [6], 0.898 (active); under setting [7], 0.882 (active); under setting [8], 0.973; under setting [1], 0.986; under setting [9], 0.66 (active). Further, the normalized growth is, setting by setting: under setting [2], 0.919 (active); under setting [10], 0.893 (active); under setting [11], 0.149 (active); under setting [12], 0.847 (active); under setting [13], 0.897 (active); under setting [14], 0.961. For the same molecule, the normalized growth is, setting by setting: under setting [15], 0.843 (active); (S. cerevisiae deletion strains, locus YKL190W, strain CNB1, active compounds read low) 0.736 (active); under setting [16], 0.166 (active); under setting [17], 0.898 (active); under setting [18], 0.181 (active); under setting [19], 0.193 (active). For the same molecule, the normalized growth was 0.882 under setting [20]; 0.906 (active) under setting [21]; 0.962 under setting [22]; 0.936 under setting [3]; 0.561 (active) under setting [23]; 0.926 (active) under setting [24]. Besides, the normalized growth is, setting by setting: under setting [25], 0.929; under setting [4], 0.975; under setting [26], 0.969; under setting [27], 0.305 (active).

As for `Cc1ccc(OS(=O)(=O)c2ccc(C#N)cc2)c(Br)c1`, the normalized growth was 0.954 under setting [5]; 1 under setting [6]; 0.954 under setting [8]; 0.973 under setting [1]; 0.934 under setting [9]; 0.976 under setting [2]. Also, the normalized growth is 0.62 (active) under setting [11]; 1.02 under setting [13]; 0.979 under setting [14]; 0.953 under setting [15]; 0.712 (active) under setting [16]; 0.997 under setting [17]. Moreover, the normalized growth reads like this: under setting [18], 0.784; under setting [19], 0.796 (active); under setting [20], 0.957; under setting [21], 0.985; under setting [22], 0.966; under setting [28], 0.969. The normalized growth under setting [3] is 0.96; the normalized growth under setting [23] is 0.881; the normalized growth under setting [24] is 0.981; the normalized growth under setting [25] was 0.918; the normalized growth (S. cerevisiae deletion strains, locus YOL006C, strain TOP1, active compounds read low) was 0.765; the normalized growth under setting [4] is 0.936. The normalized growth runs as follows: under setting [26], 0.927; under setting [27], 0.628 (active); (S. cerevisiae strains, strain wild type, active compounds read low) 0.907 (active).

On to `COc1ccc(OC)c(S(=O)(=O)Oc2ccc(C#N)cc2)c1`, for which the normalized growth was 0.997 under setting [5]; 0.994 under setting [6]; 1.02 under setting [7]; 0.984 under setting [8]; 1.01 (S. cerevisiae deletion strains, locus YDL134C, strain PPH21, active compounds read low); 0.98 under setting [1]. For the same molecule, the normalized growth under setting [9] was 0.956; the normalized growth under setting [2] is 0.994; the normalized growth under setting [10] is 0.968; the normalized growth under setting [11] is 0.937; the normalized growth under setting [12] was 0.968; the normalized growth under setting [14] was 0.981. Besides, the normalized growth by setting is: under setting [15], 1; under setting [16], 1.09; under setting [17], 0.992; under setting [18], 0.93; under setting [19], 1.09; under setting [20], 0.981. The normalized growth is 1.01 under setting [21]; 0.992 under setting [22]; 1 under setting [28]; 0.977 under setting [3]; 0.972 under setting [23]; 1 under setting [24]. The normalized growth is, setting by setting: under setting [25], 0.973; under setting [4], 0.961; under setting [26], 0.987; under setting [27], 0.924.

The record behind these values is PubChem BioAssay AID1159580 (chemical genetic matrix, 2015).
